In the library only some 1.1% were active in any assay of this set; here they are far more common.
AmpC no deterg – blocks E. coli AmpC beta-lactamase in detergent-free assay; AID 485341; 330,000 compounds, 0.52% hits; P00811; AmpC nitrocefin hydrolysis, absorbance 480 nm, 0.0001% Triton; Potency, µM (top dose mostly 57.1 µM), inactives show at the top dose activity change, negative = inhibition, usual class: inhibitors;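 further: plate controls were no compound for no effect and no enzyme for full effect; nearly all actives have a fitted effect of over 20% in size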
Target sequence (P00811 whole entry, looked up): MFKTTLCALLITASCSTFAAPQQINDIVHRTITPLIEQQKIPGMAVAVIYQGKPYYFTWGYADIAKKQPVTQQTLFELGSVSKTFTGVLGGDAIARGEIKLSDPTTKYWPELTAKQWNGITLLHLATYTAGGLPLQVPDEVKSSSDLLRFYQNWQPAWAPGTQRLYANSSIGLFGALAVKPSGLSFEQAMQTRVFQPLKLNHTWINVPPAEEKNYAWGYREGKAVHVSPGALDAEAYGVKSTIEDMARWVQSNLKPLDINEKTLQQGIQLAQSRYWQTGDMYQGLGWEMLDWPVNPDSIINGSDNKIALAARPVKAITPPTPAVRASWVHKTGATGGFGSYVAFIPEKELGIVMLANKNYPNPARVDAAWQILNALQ
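AmpC (5.3 nM in the dispensed reagent) in 20 mM phosphate pH 7.0 with 0.01% (detergent screen) or 0.0001% Triton X-100 was preincubated with compounds for 15 min at room temperature. Nitrocefin was then added from an 800 uM solution, and hydrolysis was followed at 480 nm.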
Vaccinia mCherry – inhibitors of vaccinia virus infection (mCherry reporter signal). Vaccinia virus mCherry reporter infection, fluorescence. Potency, µM (series often up to 36.5 µM), inactives show top-dose activity change, negative = inhibition, hits mostly inhibitors. 310,000 compounds, 0.63% hits. AID 720579; calls by dose curve; tested in A549 cells; further: nearly all actives have a fitted effect of over 35% in size
AmpC inh detg – AmpC beta-lactamase inhibition with detergent present; Potency, µM (highest dose often 114 µM), inactives show top-dose activity change, negative = inhibition, usual class: inhibitors; AmpC hydrolysis of nitrocefin, absorbance 480 nm, 0.01% Triton; P00811; AID 485294; 370,000 compounds, 0.041% hits;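 further: 0% = no-compound wells and -100% = no-enzyme wells; nearly all actives have a fitted effect of over 25% in size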
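AmpC (5.3 nM in the dispensed reagent) in 20 mM phosphate pH 7.0 with 0.01% (detergent screen) or 0.0001% Triton X-100 was preincubated with compounds for 15 min at room temperature. Nitrocefin was then added from an 800 uM solution, and hydrolysis was followed at 480 nm.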
VACV Venus inh – inhibitors of vaccinia virus (Venus reporter); Potency, µM (highest dose often 36.5 µM), without a hit: at the top dose activity change, negative = inhibition, actives largely listed as inhibitors; Vaccinia virus Venus reporter expression, fluorescence; 330,000 compounds, 0.46% hits; calls by dose curve; tested in A549 cells; further: nearly all actives have a fitted effect of over 30% in size
Active calls of the source: *; i = inactive; ? = inconclusive; nt = not tested or not shown; ! = not confirmed by another sample. Unless noted, the call rests on the fitted dose curve; in most records, active means well fitted curve in the direction sought with a large enough effect; inconclusive means small, poorly fitted or top-dose-only effect, or another doubt; inactive means no such curve, though single readings can be large; an effect the other way counts as inactive or inconclusive. Unless noted, on the % scale 0 is the no-effect control and ±100 the full control effect; potency means the concentration at half of the fitted maximal effect.

SMILES | AmpC no deterg | Vaccinia mCherry | AmpC inh detg | VACV Venus inh
COc1ccc(CN2CCOc3ccc(CN4CCC(Oc5cccnc5)CC4)cc3C2)cc1 | nt | -12% | nt | -25%
COc1cccc(/C=N/Nc2ncnc3c2ncn3Cc2ccccc2)c1O | -29% | 3.2µM* | -14% | ?
Nc1ccc(Cc2nc3cc4ccccc4cc3[nH]2)cc1 | -20% | 5.6µM* | 1% | 14%
OC(c1ccc(Cl)cc1)c1ncc(-c2ccc(Oc3ccccc3)cc2)[nH]1 (stereo unspecified) | nt | 10µM* | nt | ?
C#CCOCCOCCOCCNc1nc(N2CCN(C(=O)CCCCCCCCCCNC(=O)[C@@H](CCSC)n3cc(CCO)nn3)CC2)nc(N2CCN(C(=O)CCCCCCCCCCNC(=O)[C@H](CCCN=C(N)N)n3cc(C[C@@H](C)CC)nn3)CC2)n1 | 266% | ? | 3% | 10µM*
CCN1CCc2c(sc(NC(=O)c3ccc(S(=O)(=O)N(CC)c4ccccc4)cc3)c2C(N)=O)C1 | 66% | ? | 5% | 11µM*
O=C(N/N=C/c1ccccc1O)c1ccncc1 | -15% | -2% | ? | -19%
O=C(N[C@@H]1c2ccccc2C2(CCN(C(=O)c3cc4ccccc4oc3=O)CC2)[C@H]1O)c1cccnc1 | nt | -1% | nt | -8%
COc1cccc(/C=N/NC(=O)c2c(C)nc3ccc(Cl)cn23)c1O | -2% | 3.2µM* | -3% | ?
NC(=S)N=Nc1c(O)n(Cc2ccccc2)c2ccccc12 | -10% | ? | 0% | 0.32µM*
CC(=O)Nc1ccc(C(=O)N2CCCC(n3cc(C(=O)NCC(C)C)nn3)C2)cc1 (stereo unspecified) | nt | i | nt | -13%
Cc1cccc2sc(NNC(=O)c3ccc(S(=O)(=O)N4CC(C)CC(C)C4)cc3)nc12 (stereo unspecified) | -43% | 28µM* | 1% | ?
Cc1ccc(S(=O)(=O)Cc2ccc(C(=O)OCc3ccccc3)cc2)cc1 | -20% | -7% | -1% | -26%
O=C(NCc1cccnc1)C1c2ccccc2C(=O)N1C1CCCC1 (stereo unspecified) | 20µM* | i | ? | -2%
COc1ccc(-c2cc(C(=O)O)c3ccccc3n2)c(OC)c1 | -19% | nt | ? | -11%
Cc1cc(Cl)ccc1OCC(=O)Nc1nc(-c2cccs2)cs1 | 18µM* | i | 1% | -6%
C=CCn1c(SC(C)C#N)nc2ccccc2c1=O (stereo unspecified) | nt | 39% | nt | -5%
CC(C)Oc1ccc(Cn2c(-c3ccco3)n[nH]c2=S)cc1 | -22% | 28µM* | 4% | ?
C=C1C(=O)O[C@@H]2[C@H]1CC[C@H](C)[C@]1(O)CCC(=O)[C@@]21C | -7% | nt | 5% | nt
CC1CN(CCS(=O)(=O)c2cc(Cl)ccc2Cl)CC(C)O1 (stereo unspecified) | 1% | 11µM* | -13% | ?
COCc1ccc(C(=O)N2CCOc3ccc(CN4CCN(c5ccc(F)cc5)CC4)cc3C2)o1 | nt | -5% | nt | -31%
Cc1cc(C)c(S(=O)(=O)/N=C2/C=C(SCC(=O)O)C(=O)c3ccccc32)cc1C | 16µM* | -13% | 1% | 10%
Cc1ccc2c(c1)Oc1ccc(NC(=O)CCCl)cc1C(=O)N2 | 20µM* | ? | ? | ?
C=CC(=O)N1C/C(=C/c2ccc(F)cc2)C(=O)/C(=C\c2ccc(F)cc2)C1 | nt | ? | nt | 7.9µM*
COc1ccc(-n2c(CNC(=O)c3cccc(OC)c3OC)nnc2SC)cc1 | nt | -11% | nt | 6%
SMILES | AmpC no deterg | Vaccinia mCherry | AmpC inh detg | VACV Venus inh
Cn1c(=O)[nH]c(=O)c2c1nc(SCC(=O)O)n2Cc1ccccc1 | -14% | nt | 4% | nt
C/C(=N\NC(=O)c1cc(-c2cccnc2)nc2ccccc12)c1ccc(O)cc1O | -11% | 11µM* | -4% | ?
Cc1[nH]c2ccc(-c3n[nH]c(=S)n3-c3ccccc3)cc2c1C | -47% | -7% | -7% | -18%
N=C1/C(=C\c2ccc(-c3cccc(Cl)c3)o2)C(=O)N=C2SC=C(c3ccccc3)N12 | 16µM* | -14% | -7% | 9%
Cc1cnc(-n2ncc(C(=O)NCc3ccncc3)c2C(C)C)nc1-c1ccc(F)cc1 | nt | -22% | nt | -17%
COc1ccc(CCN2CCC(CNC(=O)c3cnn(-c4ccc(C)cc4)c3C3CCN(C(=O)OC(C)(C)C)CC3)CC2)cc1 | nt | ? | 4% | 11µM*
Cc1ncc2c(c1CNC(=O)c1ccccc1F)CCN(C(=O)c1[nH]c3ccc(Cl)cc3c1C)C2 | nt | 1% | nt | -3%
COc1ccc(N2C(=O)[C@@H]3C[C@H]2CN3Cc2cccn2-c2ccc(Cl)cn2)c(C)c1 | nt | -7% | nt | 0%
Cn1nc(-c2cccnc2)nc2c(=O)n(C)c(=O)nc1-2 | nt | 3.2µM* | nt | 2.5µM*
CCOc1cc2c3c(c1)C1(C(=O)N3C(C)(C)CC2C)C(C#N)=C(N)N2C(=C1C#N)Nc1ccccc12 (stereo unspecified) | 13µM* | -24% | 1% | -28%
O=C(Nc1nc(-c2ccccn2)cs1)c1ccc2c(c1)OCCO2 | -21% | 11µM* | 6% | ?
O=C(O)CSc1nnc(-c2ccco2)o1 | -8% | -16% | -16% | -10%
CC(O)C(C(=O)OCc1ccc([N+](=O)[O-])cc1)N1C(=O)c2ccccc2C1=O (stereo unspecified) | -10% | -6% | 79µM* | -8%
CCCc1cc(=O)oc2c3c(c4c(c12)OC(C)(C)C=C4)OC(C)C(C)C3O (stereo unspecified) | 38% | 11µM* | ? | ?
CC(=O)Nc1ccc(NC(=O)C(C)OC(=O)/C=C/c2cn(-c3ccccc3)nc2-c2cccnc2)cc1 (stereo unspecified) | 41% | 13µM* | -6% | ?
Cc1csc(SCC(=O)N2CCOc3ccc(C(O)C4CCCCC4)cc3C2)n1 (stereo unspecified) | nt | -5% | nt | -11%
COc1ccccc1NC1=C(Cl)C(=O)N(C2CCCCC2)C1=O | 14µM* | -12% | 3% | -6%
COc1ccccc1NS(=O)(=O)c1ccc2oc(SCC(=O)N3CCNC3=O)nc2c1 | 14% | nt | ? | nt
CC(=O)/C=C/c1ccc2c(c1)S(=O)(=O)N(C1CCCC1)[C@H]2CC(C)=O | nt | -6% | nt | -8%
O=C(Nc1nnc(-c2ccco2)s1)C1CCCCC1 | -19% | nt | -15% | -15%
CCCCc1ccc(NC(=O)COC(=O)c2ccccc2OCC(=O)Nc2ccc(Br)cc2)cc1 | nt | -13% | nt | -16%
CCNC(=O)c1cc(NC(=O)COC)cc2nc(-c3ccncc3)n(C)c12 | nt | -13% | nt | -9%
CCn1nc(-c2ccccc2C)nc2c(=O)n(C)c(=O)nc1-2 | nt | 5.6µM* | nt | 6.3µM*
Clc1ccc(OCCN2CCCCC2)cc1Cl | -17% | -8% | -8% | -7%
C=CCN1C(=O)/C(=C/c2cccs2)C(=O)NC1=S | -31% | 37% | -5% | 71%
Cc1nc(C(=O)N(Cc2cc3ccc(F)cc3nc2N2CCC(O)CC2)CC2CCCO2)cs1 (stereo unspecified) | nt | -12% | nt | -6%
CCCSc1nnc(N2C(=O)CC(c3ccsc3)C3=C2CCCC3=O)s1 (stereo unspecified) | 4.5µM* | -7% | ? | -10%
